The text below walks through data of PubChem BioAssay (EPA / NIEHS).

SMILES strings stand for the structures. Inconclusive results are not listed. The source made the active and inactive calls. The calls were made as follows: active = hit-call score of the fitted dose curve at least 0.9, where 1 is the maximum; inconclusive = response in the unintended direction; inactive = score below 0.9.

Chain of Retinoic acid receptor alpha (Homo sapiens) (P10276 whole entry, looked up): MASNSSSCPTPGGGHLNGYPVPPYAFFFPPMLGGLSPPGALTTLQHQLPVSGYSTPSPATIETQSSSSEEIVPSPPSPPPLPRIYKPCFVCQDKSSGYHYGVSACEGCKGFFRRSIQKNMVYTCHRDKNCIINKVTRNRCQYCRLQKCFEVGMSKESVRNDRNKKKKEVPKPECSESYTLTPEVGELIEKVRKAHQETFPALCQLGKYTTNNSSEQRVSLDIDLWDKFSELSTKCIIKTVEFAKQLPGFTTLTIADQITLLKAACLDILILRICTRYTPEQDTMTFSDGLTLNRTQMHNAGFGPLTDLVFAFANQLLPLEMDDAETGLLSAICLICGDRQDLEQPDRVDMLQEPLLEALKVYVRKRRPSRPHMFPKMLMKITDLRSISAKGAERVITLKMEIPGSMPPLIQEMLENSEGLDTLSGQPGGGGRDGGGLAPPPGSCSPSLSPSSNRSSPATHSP

The target in the assay is Retinoic acid receptor alpha (Homo sapiens) (UniProt P10276). As to the kind of experiment: ATG_RARa_TRANS: Attagene TRANS-FACTORIAL HepG2 Assay for human Retinoic Acid Receptor alpha (RARa) (AID 2283005).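 As to AC50: potency for increased reporter signal meaning RARa activation over DMSO.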 On the procedure:
ATG_TRANS is a cell-based, multiplexed-readout assay that uses HepG2, a human liver cell line, with measurements taken at 24 hours after chemical dosing in a 24-well plate.ATG_RARa_TRANS is one of 30 assay component(s) measured or calculated from the ATG_TRANS assay. It is designed to make measurements of mRNA induction, a form of inducible reporter, as detected with fluorescence intensity signals by Reverse transcription polymerase chain reaction (RT-PCR) and Capillary electrophoresis technology.Data from the assay component ATG_RARa_TRANS was analyzed into 1 assay endpoint. This assay endpoint, ATG_RARa_TRANS, was analyzed in the positive analysis fitting direction relative to DMSO as the negative control and baseline of activity. Using a type of inducible reporter, measures of mRNA for gain-of-signal activity can be used to understand the reporter gene at the transcription factor-level as they relate to the gene RARA. Furthermore, this assay endpoint can be referred to as a primary readout, because this assay has produced multiple assay endpoints where this one serves a reporter gene function. To generalize the intended target to other relatable targets, this assay endpoint is annotated to the nuclear receptor intended target family, where the subfamily is non-steroidal.
Human liver HepG2 cells are transiently transfected with multiple reporter transcription units (MRTUs) in 6-well plates using FuGene 6 reagent (Roche; 3 ml FuGene/1 mg DNA). The MRTU constructs are regulated by a cis-regulating element (promoter). […] A major difference between the CIS and TRANS system is that in CIS activities of endogenous TFs are measured, whereas the TRANS assay evaluates changes in activities of exogenous, chimeric NR-Gal4 proteins. […] At the end of 24 hour incubation, total RNA was isolated using TriZol reagent (Invitrogen). The isolated RNA is then reverse-transcribed using oligo(dT) primer and Mo-MLV reverse transcriptase (Invitrogen) with DNAse I (Ambion) treatment for 30 min. The one-tenth of the produced cDNA was amplified by PCR using Taq DNA polymerase (Invitrogen) and two reporter sequence-specific primers. The PCR products were fluorescently labeled by primer extension with 6-arboxyfluorescein (6-FAM) 5'-labeled reporter sequence-specific primer (2 min at 95 C, 20 s at 68 C and 10 min at 72 C) and these products were digested with 5U of HpaI (New England Biolabs) for 2h at 37 C. The fragments were purified using Qiaquick PCR columns (Qiagen), analyzed on an ABI 3130xL genetic analyzer (Applied Biosystems) with peak positions identified by using a set of X-rhodamine (ROX)-labeled MapMarker1000 molecular weight standards (BioVentures). The raw capillary electrophoresis data was processed using Attagraph software (Attagene).
For `CC1(C)COCN1`, the result was inactive. Take `NC1CCCCC1N` (stereo not given): the outcome was inactive. Consider `CCCCC1CCC(O)CC1` (stereo not given), for which the call was inactive. Turning to `O=C1NC2NC(=O)NC2N1` (stereo not given), the call was inactive. Take `OCCCCC(O)CO` (stereo not given): the call was inactive. Same read-out and setting: with `CCCCCCCCc1ccc(S(=O)(=O)O)cc1` the entry was “inactive”; with `CC(C)NCC(O)COc1ccc(CC(N)=O)cc1` (stereo not given), “inactive”. In the case of `COC(=O)c1ccc(C)cc1C1=NC(C)(C(C)C)C(=O)N1` (stereo not given) (tested in a mixture with another compound), the outcome was inactive. Still for that read-out and setting: as for `CCCCCCCCC=CCCCCCCCC1=NCCN1CCO`, the entry is “inactive”.

As usually defined, the AC50 is the concentration giving half of the maximal activity seen. `CCc1cc(Cc2cc(CC)cc(C(C)(C)C)c2O)c(O)c(C(C)(C)C)c1`: the AC50 is 8.99 µM (active).

For the compound `CCCCC(CC)COC(=O)c1ccc(O)cc1` (stereo not given), the outcome was inactive. On the same count and under the same terms, as for `CCCCCCC(CO)CCCC` (stereo not given), the entry is “inactive”; as for `CCCCCCCC(=O)OCC(O)CO` (stereo not given), “inactive”; as for `C=CC(=O)OCCC#N`, “inactive”. Consider `Cc1cc(S(=O)(=O)O)ccc1N=Nc1c(O)ccc2ccccc12`, for which the compound was classed as inactive. Take `COc1cc(C(C)C)ccc1C`: the compound was called inactive.

Take `O=C(c1ccccc1)C(O)c1ccccc1` (stereo not given): the result was inactive. The same measure, in the same setting: as for `C=C(C)C1CC=C(C)C(=O)C1` (stereo not given), the entry is “inactive”; as for `O=C(O)CNc1ccccc1`, “inactive”. As for `CCCCCCC(O)CCCCCCCCCCC(=O)O` (stereo not given), the call was inactive. With `CC(C)CCCCCCc1ccc(OCCOCCO)cc1`, the AC50 is 10.2 µM (active). As for `CC1CC(O)CC(C)(C)C1` (stereo not given), the outcome was inactive. For the compound `COc1ccc(CCN2CCC(Nc3nc4ccccc4n3Cc3ccc(F)cc3)CC2)cc1`, the compound was called inactive.

For `C=CC(C)C#N` (stereo not given), the result was inactive. In the case of `Cc1cc(CCC(=O)OCCOCCOCCOC(=O)CCc2cc(C)c(O)c(C(C)(C)C)c2)cc(C(C)(C)C)c1O`, the result was inactive. With `CS(C)=O`, the compound was called inactive.

Regarding `CC1(C)C(=O)N(Cl)C(=O)N1Br`, the outcome was inactive. For the compound `CCC1CCCCC1`, the result was inactive. As for `O=C(O)COCC(=O)O`, the compound was classed as inactive. As for `CCCC[P+](CCCC)(CCCC)CCCC`, the outcome was inactive. For `Brc1ccc(Br)c(Br)c1`, the compound was called inactive. With `CCC(C)c1cc([N+](=O)[O-])cc([N+](=O)[O-])c1OC(=O)OC(C)C` (stereo not given), the compound was classed as inactive.

Regarding `CC(C)CCCCCCCCCCCCCCC(=O)O`, the compound was classed as inactive.

Take `CN(c1nccc(=O)[nH]1)C1CCN(c2nc3ccccc3n2Cc2ccc(F)cc2)CC1`: the compound was classed as inactive. Consider `COC(C)(C)CCCC(C)CC=O` (stereo not given), for which the outcome was inactive. Take `C[Si](C)(C)O[Si](C)(C)C`: the compound was classed as inactive.

In the case of `CCOc1ccc(NC(=O)CC(C)O)cc1` (stereo not given), the result was inactive.

For the compound `C[Si]1(C)O[Si](C)(C)O[Si](C)(C)O1`, the result was inactive. Consider `Cc1ccc2c(c1)C(=O)OC2=O`, for which the result was inactive. Take `CCCCCCCCCCCC(=O)OC[C@@H](O)[C@H]1OC[C@H](O)[C@H]1O`: the result was inactive.
